The values that follow come from PubChem BioAssay (EPA / NIEHS).

Test [1] is described as follows: ATG_M_06_TRANS: Attagene TRANS-FACTORIAL HepG2 Assay for M06 Transcription Factor (Internal Marker) (AID 2282983; active means hit-call score of the fitted dose curve at least 0.9, where 1 is the maximum). Conditions: HepG2 Attagene TRANS M06 internal marker reporter. The method, boiled down: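 Human liver HepG2 cells bearing transiently transfected chimeric NR-GAL4 reporter units were treated with chemicals for 24 h. Total RNA was reverse-transcribed, reporter sequences amplified and labelled, then quantified by capillary electrophoresis. Activity was fitted upward relative to DMSO.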

A short description of test [2]: ATG_M_32_TRANS: Attagene TRANS-FACTORIAL HepG2 Assay for M32 Transcription Factor (Internal Marker) (AID 2282984; active means hit-call score of the fitted dose curve at least 0.9, where 1 is the maximum;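 further: transcript level of a background control reporter unit measured by RT-PCR and capillary electrophoresis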). Conditions: HepG2 Attagene TRANS M32 internal marker reporter. The gist of the method:
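After 24 h dosing of transfected HepG2 cells, total RNA was reverse-transcribed, reporter sequences PCR-amplified, 6-FAM labelled by primer extension and HpaI-digested before capillary electrophoresis. Signal increase over DMSO was fitted.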

The target in test [3] is Transcriptional activator Myb (Homo sapiens) (UniProt P10242). In words: ATG_Myb_CIS: Attagene CIS-FACTORIAL HepG2 Assay for human Myeloblastosis (Myb) Proto-Oncogene Transcription Factor (AID 2282986). Conditions: HepG2 Attagene CIS-FACTORIAL Myb reporter transcription; actives raise or lower the signal. The gist of the method:
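Transiently transfected HepG2 cells carrying a multiplexed cis-promoter reporter set report endogenous Myb activity after 24 h compound exposure. Reporter mRNA is read by RT-PCR with capillary electrophoresis of fluorescent products, fitted bidirectionally against DMSO.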

Test [4] deals with Nuclear respiratory factor 1 (Homo sapiens) (UniProt Q16656). In words: ATG_NRF1_CIS: Attagene CIS-FACTORIAL HepG2 Assay for human Nuclear Respiratory Factor 1 (NRF1) Orphan Gene (AID 2282987). Conditions: HepG2 NRF1 cis-element reporter, Attagene multiplex; actives raise or lower the signal. The gist of the method: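 HepG2 cells transiently transfected with multiple cis-regulated reporter units, exposed 24 h. Reporter mRNAs measured by RT-PCR, fluorescent labelling, HpaI digestion and capillary electrophoresis; bidirectional fitting against DMSO.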

Test [5] in a line: ATG_NFI_CIS: Attagene CIS-FACTORIAL HepG2 Assay for human Nuclear Factor I (NFI) (AID 2282989). Particulars: HepG2 cis-regulatory reporter, NFI response element transcription; actives raise or lower the signal. The method, boiled down:
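Transfected HepG2 liver cells, exposed 24 h, supplied total RNA for oligo(dT) reverse transcription and reporter-specific PCR. Labelled, HpaI-cut fragments were sized by capillary electrophoresis; DMSO set the baseline for bidirectional fitting.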

Test [6] deals with Myc proto-oncogene protein (Homo sapiens) (UniProt P01106). In words: ATG_Myc_CIS: Attagene CIS-FACTORIAL HepG2 Assay for human Myelocytomatosis (Myc) Proto-Oncogene Transcription Factor (AID 2282990). Particulars: HepG2, Attagene cis-reporter transcription factor activity; actives raise or lower the signal. The gist of the method:
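Multiplexed cis-reporter transcription in HepG2 cells after 24 h chemical treatment. Reporter mRNA measured by RT-PCR and capillary electrophoresis fluorescence; activity fitted bidirectionally against DMSO control.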

The nature of test [7]: ATG_NRF2_ARE_CIS: Attagene CIS-FACTORIAL HepG2 Assay for human Nuclear Factor Erythroid 2 Related Factor 2 (NFR2) response to Antioxidant Response Elements (ARE) (AID 2282992). Particulars: HepG2 Attagene ARE/NRF2 reporter, transcription factor activity; actives raise or lower the signal. The gist of the method:
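Readout: reporter mRNA quantified by RT-PCR plus FAM-labelled primer extension, HpaI digestion and capillary electrophoresis, 24 h after dosing transfected HepG2 cells. Gain or loss of signal is fitted bidirectionally against DMSO baseline.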

Test [8] is described as follows: ATG_Oct_MLP_CIS: Attagene CIS-FACTORIAL HepG2 Assay for human Octamer-Binding Transcription Factor (Oct) (AID 2282993). Particulars: HepG2 Attagene cis-factorial Oct reporter, mRNA; actives raise or lower the signal. The gist of the method:
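Using HepG2 cells bearing transfected cis-reporter constructs, mRNA induction was read after 24 h by fluorescent RT-PCR and capillary electrophoresis, with DMSO defining baseline for gain- or loss-of-signal fits.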

The target in test [9] is Cellular tumor antigen p53 (Homo sapiens) (UniProt P04637). In words: ATG_p53_CIS: Attagene CIS-FACTORIAL HepG2 Assay for human p53 Transcription Factor (AID 2282994). Conditions: HepG2 p53 cis-element reporter, Attagene mRNA; actives raise or lower the signal. The gist of the method: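 Read-out: reporter mRNA by RT-PCR plus capillary electrophoresis with fluorescence detection. Human HepG2 liver cells carried transfected multi-reporter cis-element constructs, dosed 24 h. Gain or loss of signal fitted bidirectionally against DMSO control.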

For test [10], the target named is human Peroxisome Proliferator-activated Receptor alpha (PPARa), PPARA (gene 5465) (UniProt Q07869). Put plainly: ATG_PPARa_TRANS: Attagene TRANS-FACTORIAL HepG2 Assay for human Peroxisome Proliferator-activated Receptor alpha (PPARa) (AID 2283001; active means hit-call score of the fitted dose curve at least 0.9, where 1 is the maximum). The method, boiled down:
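Cells (HepG2) are transfected with multiple reporter transcription units, exposed to chemical for 24 h, then total RNA is reverse-transcribed and amplified. Labelled products are quantified by capillary electrophoresis; induction is referenced to DMSO.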

The target in test [11] is human Peroxisome Proliferator-activated Receptor delta (PPARd), PPARD (gene 5467) (UniProt Q03181). In words: ATG_PPARd_TRANS: Attagene TRANS-FACTORIAL HepG2 Assay for human Peroxisome Proliferator-activated Receptor delta (PPARd) (AID 2283002; active means hit-call score of the fitted dose curve at least 0.9, where 1 is the maximum). The method, boiled down: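 Multiplexed trans-activation format: HepG2 liver cells expressing exogenous NR-Gal4 chimeras and GAL4-UAS reporters were exposed for 24 h. Reporter mRNA was detected by RT-PCR with capillary electrophoresis fluorescence; activity fitted as gain of signal relative to DMSO.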

Test [12] has as its target Nuclear receptor subfamily 4 group A member 2 (Homo sapiens) (UniProt P43354). Put plainly: ATG_NURR1_TRANS: Attagene TRANS-FACTORIAL HepG2 Assay for human Nuclear Receptor Related Protein 1 (NURR1) (AID 2282985; active means hit-call score of the fitted dose curve at least 0.9, where 1 is the maximum). Conditions: HepG2 Attagene TRANS reporter, mRNA readout. The gist of the method:
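Chimeric NR-Gal4 fusion activity measured in HepG2 after 24 h treatment. Reporter transcripts detected by RT-PCR and capillary electrophoresis fluorescence; positive-direction curve fitting against DMSO.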

The nature of test [13]: BSK_3C_TissueFactor: BioMAP Diversity Plus: 3C Assay for Tissue Factor Biomarker Activity (AID 2282997). Particulars: BioMAP 3C HUVEC, tissue factor biomarker readout; actives raise or lower the signal. The method, boiled down:
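Cells used were primary human umbilical vein endothelial cells. They were dosed with chemical, and after 24 h Tissue Factor was quantified by ELISA. Curves were fitted bidirectionally with DMSO as baseline.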

Test [14] can be described thus: BSK_3C_uPAR: BioMAP Diversity Plus: 3C Assay for Urokinase-type plasminogen activator receptor (uPAR) Biomarker Activity (AID 2282998). Conditions: BioMAP 3C HUVEC, uPAR biomarker ELISA; actives raise or lower the signal. The gist of the method:
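In this endothelial cell-based assay, human umbilical vein primary cells were treated with chemicals and harvested at 24 h. uPAR was quantified using ELISA, with gains or losses fitted relative to DMSO controls.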

Test [15] can be described thus: BSK_4H_Eotaxin3: BioMAP Diversity Plus: 4H Assay for Eotaxin 3 Biomarker Activity (AID 2283000).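 On outcome: CCL26 protein level quantified by ELISA in parallel with SRB cytotoxicity check.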 Particulars: primary human endothelial cells (HUVEC); actives raise or lower the signal. The gist of the method:
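Endothelial primary cells (human umbilical vein) exposed to compound for 24 h. ELISA detection of Eotaxin-3.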

Read-out in test [16]: Intercellular Adhesion Molecule 1 (ICAM1), ICAM1 (gene 3383)
Put plainly: BSK_3C_ICAM1: BioMAP Diversity Plus: 3C Assay for Intercellular Adhesion Molecule 1 (ICAM1) Biomarker Activity (AID 2283003). Conditions: primary human endothelial cells (HUVEC); actives raise or lower the signal. The gist of the method:
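ELISA readout of ICAM1 in human umbilical vein endothelial cells in the 3C system, taken 24 h post-dose. Gain or loss of signal versus DMSO was fitted in both directions, with SRB total-protein staining run in parallel.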

A short description of test [17]: ATG_NF_kB_CIS: Attagene CIS-FACTORIAL HepG2 Assay for human Nuclear Factor Kappa B (NF-kB) (AID 2282991). Conditions: HepG2 Attagene cis-factorial NF-kB reporter mRNA; actives raise or lower the signal. The method, boiled down:
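HepG2 cells transfected with cis-promoter-driven reporter units, so endogenous transcription factor activity is measured. Reporter mRNA quantified 24 h after dosing by RT-PCR and capillary electrophoresis, with bidirectional fitting against DMSO.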

The nature of test [18]: BSK_3C_VCAM1: BioMAP Diversity Plus: 3C Assay for Vascular cell adhesion molecule 1 (VCAM1) Biomarker Activity (AID 2282999). Particulars: BioMAP 3C HUVEC, VCAM1 ELISA, cytokine-stimulated; actives raise or lower the signal. The method, boiled down: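 Vascular primary endothelium (human umbilical vein) was exposed to chemicals and assayed 24 h later. VCAM-1 levels came from ELISA, with DMSO serving as baseline for bidirectional fitting.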

Inconclusive results are not listed. The source made the active and inactive calls. How the source made its calls, unless noted: active means hit-call score of the fitted dose curve at least 0.9, where 1 is the maximum; inactive means score below 0.9.

Sequence of Cellular tumor antigen p53 (Homo sapiens) (P04637 whole entry, looked up): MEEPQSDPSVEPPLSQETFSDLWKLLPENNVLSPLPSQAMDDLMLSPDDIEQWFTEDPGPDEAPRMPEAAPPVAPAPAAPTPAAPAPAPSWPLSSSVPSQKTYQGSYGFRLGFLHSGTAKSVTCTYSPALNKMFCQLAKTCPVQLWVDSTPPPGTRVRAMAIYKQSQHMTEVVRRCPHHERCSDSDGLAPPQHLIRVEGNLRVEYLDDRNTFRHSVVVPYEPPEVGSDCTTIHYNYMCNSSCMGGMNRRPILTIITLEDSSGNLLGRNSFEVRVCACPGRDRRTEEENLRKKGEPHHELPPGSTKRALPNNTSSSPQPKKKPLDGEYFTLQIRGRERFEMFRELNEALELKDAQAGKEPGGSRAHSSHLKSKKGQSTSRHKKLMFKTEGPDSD
Sequence of human Peroxisome Proliferator-activated Receptor alpha (PPARa), PPARA (gene 5465) (Q07869 whole entry, looked up): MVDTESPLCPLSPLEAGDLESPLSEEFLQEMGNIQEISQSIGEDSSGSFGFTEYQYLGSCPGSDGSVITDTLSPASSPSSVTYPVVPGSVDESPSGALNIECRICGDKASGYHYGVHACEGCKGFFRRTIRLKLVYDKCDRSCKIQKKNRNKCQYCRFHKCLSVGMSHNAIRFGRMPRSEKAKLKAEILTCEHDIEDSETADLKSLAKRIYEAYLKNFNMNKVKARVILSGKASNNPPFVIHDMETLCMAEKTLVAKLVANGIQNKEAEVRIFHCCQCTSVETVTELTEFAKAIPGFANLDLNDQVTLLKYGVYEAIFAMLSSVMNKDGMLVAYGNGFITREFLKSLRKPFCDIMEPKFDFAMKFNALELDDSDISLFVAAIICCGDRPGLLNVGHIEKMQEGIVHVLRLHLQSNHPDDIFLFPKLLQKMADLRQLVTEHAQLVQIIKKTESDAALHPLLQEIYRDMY
Sequence of Nuclear respiratory factor 1 (Homo sapiens) (Q16656 whole entry, looked up): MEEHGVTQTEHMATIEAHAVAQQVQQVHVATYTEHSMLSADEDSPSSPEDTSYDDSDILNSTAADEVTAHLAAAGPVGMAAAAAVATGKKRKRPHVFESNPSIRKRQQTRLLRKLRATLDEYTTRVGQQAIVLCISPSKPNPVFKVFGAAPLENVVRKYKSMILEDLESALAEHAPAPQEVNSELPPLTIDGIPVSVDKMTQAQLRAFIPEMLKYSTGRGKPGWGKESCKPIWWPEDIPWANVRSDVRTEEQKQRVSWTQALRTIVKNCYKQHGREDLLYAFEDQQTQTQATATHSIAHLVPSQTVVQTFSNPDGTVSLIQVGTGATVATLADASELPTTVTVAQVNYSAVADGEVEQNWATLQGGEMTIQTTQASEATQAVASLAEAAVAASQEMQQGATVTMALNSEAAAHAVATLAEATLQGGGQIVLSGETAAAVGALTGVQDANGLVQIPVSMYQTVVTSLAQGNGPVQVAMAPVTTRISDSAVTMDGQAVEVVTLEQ
Sequence of Nuclear receptor subfamily 4 group A member 2 (Homo sapiens) (P43354 whole entry, looked up, the tested form may be a part): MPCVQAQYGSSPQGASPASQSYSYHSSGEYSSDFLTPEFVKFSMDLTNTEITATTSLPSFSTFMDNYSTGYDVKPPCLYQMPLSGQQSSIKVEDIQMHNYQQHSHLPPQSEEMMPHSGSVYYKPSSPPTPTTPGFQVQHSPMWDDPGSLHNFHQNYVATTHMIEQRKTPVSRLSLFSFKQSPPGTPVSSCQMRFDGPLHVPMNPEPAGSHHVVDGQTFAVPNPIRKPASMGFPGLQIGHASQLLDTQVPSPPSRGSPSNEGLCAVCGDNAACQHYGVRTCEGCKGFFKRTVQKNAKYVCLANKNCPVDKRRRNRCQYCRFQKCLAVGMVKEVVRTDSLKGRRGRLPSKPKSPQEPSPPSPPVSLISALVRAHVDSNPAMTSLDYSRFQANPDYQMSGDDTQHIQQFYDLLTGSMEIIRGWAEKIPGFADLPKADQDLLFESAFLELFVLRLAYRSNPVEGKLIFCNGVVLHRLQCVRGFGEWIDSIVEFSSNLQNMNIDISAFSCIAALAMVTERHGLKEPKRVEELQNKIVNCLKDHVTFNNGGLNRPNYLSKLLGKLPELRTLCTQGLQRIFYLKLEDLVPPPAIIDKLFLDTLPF
Sequence of Transcriptional activator Myb (Homo sapiens) (P10242 whole entry, looked up): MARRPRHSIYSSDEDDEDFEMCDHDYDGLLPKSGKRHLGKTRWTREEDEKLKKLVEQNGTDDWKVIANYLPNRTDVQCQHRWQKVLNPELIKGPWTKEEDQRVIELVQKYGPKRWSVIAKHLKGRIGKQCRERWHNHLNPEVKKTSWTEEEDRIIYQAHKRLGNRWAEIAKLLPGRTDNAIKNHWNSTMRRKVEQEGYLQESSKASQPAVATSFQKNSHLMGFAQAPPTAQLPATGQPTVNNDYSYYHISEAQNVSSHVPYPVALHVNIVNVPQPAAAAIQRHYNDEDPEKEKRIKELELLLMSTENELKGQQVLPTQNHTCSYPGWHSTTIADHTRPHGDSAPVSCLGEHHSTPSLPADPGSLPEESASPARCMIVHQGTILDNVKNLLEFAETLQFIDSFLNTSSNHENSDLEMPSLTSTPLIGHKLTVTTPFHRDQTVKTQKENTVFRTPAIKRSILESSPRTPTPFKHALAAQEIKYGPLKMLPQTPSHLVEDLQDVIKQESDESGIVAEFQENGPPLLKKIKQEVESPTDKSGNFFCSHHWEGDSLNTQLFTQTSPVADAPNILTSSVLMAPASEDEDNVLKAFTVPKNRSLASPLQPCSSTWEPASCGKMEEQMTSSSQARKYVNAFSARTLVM
Sequence of Myc proto-oncogene protein (Homo sapiens) (P01106 whole entry, looked up): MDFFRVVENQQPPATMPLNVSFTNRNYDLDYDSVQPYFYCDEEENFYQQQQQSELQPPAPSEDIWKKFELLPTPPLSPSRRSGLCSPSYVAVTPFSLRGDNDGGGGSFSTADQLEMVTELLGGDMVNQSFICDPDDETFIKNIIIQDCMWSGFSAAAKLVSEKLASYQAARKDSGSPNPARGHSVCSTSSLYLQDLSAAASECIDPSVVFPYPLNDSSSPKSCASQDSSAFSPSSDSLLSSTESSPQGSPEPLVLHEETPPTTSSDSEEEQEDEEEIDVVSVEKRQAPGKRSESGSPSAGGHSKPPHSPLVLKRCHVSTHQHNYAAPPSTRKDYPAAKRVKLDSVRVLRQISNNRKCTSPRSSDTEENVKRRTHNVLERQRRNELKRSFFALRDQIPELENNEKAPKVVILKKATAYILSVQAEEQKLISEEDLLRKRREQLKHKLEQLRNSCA
Sequence of human Peroxisome Proliferator-activated Receptor delta (PPARd), PPARD (gene 5467) (Q03181 whole entry, looked up, the tested form may be a part): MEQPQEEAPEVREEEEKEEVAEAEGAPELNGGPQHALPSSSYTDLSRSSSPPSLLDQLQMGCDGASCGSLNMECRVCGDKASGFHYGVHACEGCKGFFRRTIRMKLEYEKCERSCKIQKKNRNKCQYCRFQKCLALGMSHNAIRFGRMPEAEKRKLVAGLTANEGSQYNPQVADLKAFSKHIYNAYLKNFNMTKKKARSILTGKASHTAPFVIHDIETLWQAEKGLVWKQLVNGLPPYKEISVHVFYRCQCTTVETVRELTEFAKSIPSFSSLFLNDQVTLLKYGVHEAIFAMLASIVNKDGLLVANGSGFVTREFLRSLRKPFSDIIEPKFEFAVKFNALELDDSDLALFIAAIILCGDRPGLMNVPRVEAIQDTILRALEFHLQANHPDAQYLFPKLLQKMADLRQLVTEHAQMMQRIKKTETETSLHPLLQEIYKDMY

Take `O=C(Cc1ccccc1)c1ccccc1`: the result in [1], in [2], in test [3], in test [4], in test [5] and in test [6] was inactive. In addition, the outcome in test [8], in test [9], in [10] and in test [11] was inactive. Moreover, the AC50 in test [7] was 19.8 µM (active).

With `Nc1cccc2ccccc12`, the call in [12], in [3], in [4], in test [5], in test [6] and in test [9] was inactive. Moreover, the result in test [14], in [15], in test [10] and in test [16] was inactive. Further, the AC50 in [7] was 77.9 µM (active); in test [13], 12.4 µM (active).

On to `CCCCCCCCSC(=O)Oc1cc(Cl)nnc1-c1ccccc1`, for which the call in test [12], in [3], in test [4], in test [6], in test [17] and in test [8] was inactive. Besides, the call in test [9], in test [10] and in [11] was inactive. Besides, the AC50 in [5] is 73.7 µM (active); in test [7], 52.7 µM (active).

Consider `OCC(O)CCl` (configuration not stated), for which the outcome in [1], in test [12], in test [3], in [4], in test [5] and in test [6] was inactive. The compound was called inactive in test [17], in test [7], in test [8], in [9] and in [11].

Take `CC(=O)OC(c1ccccc1)C(Cl)(Cl)Cl` (configuration not stated): the call in test [2], in test [3], in test [4], in [5], in test [6] and in test [7] was inactive. The result in [8], in test [9], in [13], in [14], in test [15] and in test [10] was inactive. For the same compound, the call in test [11] was inactive.

In the case of `Cc1ccc2ccccc2c1C`, the compound was called inactive in [2], in test [3], in [6], in test [8], in test [10] and in test [11].

For `CC(=O)[O][Hg][c]1ccccc1`, the outcome in test [1], in [3], in test [4], in test [6], in [17] and in test [9] was inactive. The result in test [10] and in test [11] was inactive. Besides, the AC50 in test [5] is 3.71 µM (active); in test [8] it was 2.5 µM (active); in [13], 2.59 µM (active); in test [14] it was 1.17 µM (active); in test [18], 2.36 µM (active); in test [15], 1.78 µM (active).

For the compound `CCCCOCCOC(C)=O`, the compound was classed as inactive in test [1], in [2], in test [3], in test [4], in test [5] and in test [6]. Also, the outcome in test [7], in test [8], in [9] and in test [11] was inactive.

`O=C(Cl)c1ccc(Cl)cc1`: the call in test [1], in test [2], in test [3], in test [4], in test [5] and in [6] was inactive. The result in test [17], in test [9] and in test [10] was inactive.
